Structures are written as SMILES. Records with an inconclusive call do not appear. The source made the active and inactive calls. How the source made its calls: active means hit-call score of the fitted dose curve at least 0.9, where 1 is the maximum; inconclusive means response in the unintended direction; inactive means score below 0.9.

Read-out in this assay: sulfotransferase (SULT2A), SULT2A1 (gene 6822)
The assay is described as follows: CLD_SULT2A_6hr: CellzDirect (CLD) Gene Expression Assay for sulfotransferase (SULT2A) at 6 hours (AID 2283669).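 Further: hits raise transcript level above the DMSO vehicle baseline.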 As to the method: CLD_6hr is a cell-based, multiplexed-readout assay that uses hepatocyte, a human liver primary cell, with measurements taken at 6 hours after chemical dosing in a 96-well plate.CLD_SULT2A_6hr is one of 16 assay component(s) measured or calculated from the CLD_6hr assay. It is designed to make measurements of mRNA induction, a form of inducible reporter, as detected with chemiluminescence signals by Quantitative Nuclease Protection Assay (qNPA) technology.Data from the assay component CLD_SULT2A_6hr was analyzed at the endpoint, CLD_SULT2A_6hr, in the positive analysis fitting direction relative to DMSO as the negative control and baseline of activity. Using a type of inducible reporter, gain-of-signal activity can be used to understand changes in the reporter gene as they relate to the gene SULT2A1. Furthermore, this assay endpoint can be referred to as a primary readout. To generalize the intended target to other relatable targets, this assay endpoint is annotated to the transferase intended target family, where subfamily is sulfotransferase.
Human hepatocyte cultures were treated daily for two consecutive days with fresh dosing solutions containing appropriate concentrations of the 320 ToxCast chemicals (chemical identities were blinded to CellzDirect and other ToxCast collaborators), vehicle control (0.2% DMSO), and positive control inducers as summarized in Table 1. Due to the large number of treatment groups and chemicals examined, the ToxCast chemicals were divided into two groups (spanning two independent cultures of hepatocytes from separate donor preparations (Hu778: ToxCast plates 1 and 2; Hu776: ToxCast plates 3 and 4). Each preparation of human hepatocyte cultures was treated with respective vehicle control, medium only control, set of six positive controls/reference chemicals for the five hepatic receptor pathways, and a subset of eight of the ToxCast chemicals (indoxacarb, pyrithiobac-sodium, norflurazon, cyhalofop-butyl, methomyl, thiram, acetochlor, and propiconazole). These replicate data, coupled with internal replicates designed within the blinded ToxCast chemical library, provided additional data to evaluate interindividual differences between hepatocyte preparations and their potential impact on chemical profiles.Cell morphology and integrity were evaluated using phase-contrast microscopy as an indicator of hepatocyte cell health (Tyson & Green, 1987). Cultures for each treatment group (i.e., media, vehicle [0.2% DMSO], positive control inducers [multiple concentrations], and the ToxCast chemicals [multiple concentrations]) were observed and cell morphology was assessed relative to vehicle control cultures at each harvest time point (0, 6, 24, or 48 h). […] Images were evaluated at the conclusion of the study to assess changes in cell integrity and account for the effects of chemical exposure on uncharacteristic changes in concentration-dependent gene expression profiles. The results from these determinations of apparent cytotoxicity were annotated (yes/no) alongside the corresponding qNPA data for reference.At the conclusion of each treatment period, hepatocyte cultures (96-well) were washed with 1 volume of HBSS, lysed by addition of 25 ul ArrayPlate lysis buffer (HTG, Tucson, AZ), and 70 ul/well of Denaturation Oil, denatured by incubation at 95C for 10 min, and frozen at approximately -70C until analysis by nuclease protection assay (qNPA) (Roberts et al., 2007). For qNPA analysis, cell lysates were thawed at 50C for approximately 30 min, qNPA probes were added, and samples were incubated at 95C for 10 min to begin the detection process by denaturing the target RNA, dissociating the duplexes and secondary structure hybridization. At the conclusion of the hybridization period, S1 nuclease reagent was added to each sample to digest all nonprotected nucleotides at 50C for 60-90 min. […]
With `CCCCCOC(=O)COc1cc(N2C(=O)C3=C(CCCC3)C2=O)c(F)cc1Cl`, the call was inactive.

Take `CSC(=O)c1cccc2nnsc12`: the compound was classed as inactive. In the case of `CCOC(=O)C(C)Oc1ccc(Oc2nc3ccc(Cl)cc3o2)cc1` (stereo not given), the call was inactive.

In the case of `COC(=O)c1ccccc1C(=O)O`, the compound was called inactive. In the case of `Cc1nn(C)c(Oc2ccccc2)c1C=NOCc1ccc(C(=O)OC(C)(C)C)cc1`, the call was inactive. As for `CCCOC(=O)c1ccc(C(=O)OCCC)nc1`, the result was inactive. With `CCCOC(=O)NCCCN(C)C`, the result was inactive. Same read-out and setting: the result for `COC(=O)CSc1cc(N=c2sc(=O)n3n2CCCC3)c(F)cc1Cl` reads “inactive”; that for `CC1(C)C(C=C(Cl)Cl)C1C(=O)OCc1cccc(Oc2ccccc2)c1` (stereo not given), “inactive”. Consider `C=CCOC(Cn1ccnc1)c1ccc(Cl)cc1Cl` (stereo not given), for which the call was inactive. In the case of `COC(=O)c1ccc(I)cc1S(=O)(=O)NC(=O)Nc1nc(C)nc(OC)n1`, the compound was classed as inactive. As to `CCOC(=O)COc1cc(-n2ncc(C(F)(F)F)c(C)c2=O)c(F)cc1Cl`, the result was inactive. As for `CCN(CC)C(=O)c1cccc(C)c1`, the compound was called inactive. `CCCCC(CC)CN1C(=O)C2C3C=CC(C3)C2C1=O` (stereo not given): the compound was classed as inactive.

For `Oc1ccc(C(c2ccc(O)cc2)C(Cl)(Cl)Cl)cc1`, the call was inactive. For `COc1nc(C)nc(NC(=O)NS(=O)(=O)c2ccccc2OCCCl)n1`, the compound was classed as inactive. The term AC50 denotes the midpoint of the concentration-response curve, whichever way the signal moves. As for `S=C([S-])NCCNC(=S)[S-].[Mn+2]`, the AC50 was 3.97 µM (active). Take `CCCCOC(=O)[C@@H](C)Oc1ccc(Oc2ccc(C(F)(F)F)cn2)cc1`: the outcome was inactive.

Regarding `N#CSCSc1nc2ccccc2s1`, the compound was classed as inactive. With `CCCCC(CC)COC(=O)c1ccccc1C(=O)O` (stereo not given), the compound was called inactive. As to `CC(C)(C)[C@@H](O)[C@@H](Cc1ccc(Cl)cc1)n1cncn1`, the outcome was inactive.

As for `CN(C)C(=O)Nc1ccc(Cl)c(Cl)c1`, the result was inactive. As to `CCN(Cc1c(F)cccc1Cl)c1c([N+](=O)[O-])cc(C(F)(F)F)cc1[N+](=O)[O-]`, the compound was called inactive.

Turning to `S=C(S)NCCNC(=S)S.[Mn+2].[S-]C([S-])=NCCN=C([S-])[S-].[Zn+2]`, the outcome was inactive. With `CC(C)(c1ccc(O)cc1)c1ccc(O)cc1`, the compound was classed as inactive. `CCCN(CCC)C(=O)SCC`: the result was inactive. For `CCCN(CCC)c1c([N+](=O)[O-])cc(C(F)(F)F)c(N)c1[N+](=O)[O-]`, the result was inactive. Same read-out and setting: the result for `C#CCOC(=O)[C@@H](C)Oc1ccc(Oc2ncc(Cl)cc2F)cc1` reads “inactive”.

As to `COC(=O)c1ccc(CNS(C)(=O)=O)cc1S(=O)(=O)NC(=O)Nc1nc(OC)cc(OC)n1`, the call was inactive. Regarding `CCSC(=O)N(CC(C)C)CC(C)C`, the outcome was inactive.

For the compound `COC(=O)c1c(Cl)nn(C)c1S(=O)(=O)NC(=O)Nc1nc(OC)cc(OC)n1`, the outcome was inactive. For `COc1c(Cl)ccc(Cl)c1C(=O)O`, the result was inactive. In the case of `O=C(O)C1(C(=O)Nc2ccc(Cl)cc2Cl)CC1`, the outcome was inactive. For `CCOC(=O)NCCOc1ccc(Oc2ccccc2)cc1`, the call was inactive. Regarding `CCCCOCCOCCOCc1cc2c(cc1CCC)OCO2`, the call was inactive.

As to `CCOC(=O)[C@H](C)Oc1ccc(Oc2nc3ccc(Cl)cc3o2)cc1`, the call was inactive. Turning to `COC(=O)c1cccc(C)c1S(=O)(=O)NC(=O)Nc1nc(OCC(F)(F)F)nc(N(C)C)n1`, the compound was called inactive.

In the case of `CCC(C)OC(=O)N1CCCCC1CCO` (stereo not given), the compound was called inactive.

For the compound `CCNc1nc(N)nc(Cl)n1`, the compound was classed as inactive. `CCCCOC(=O)C(C)Oc1ccc(Oc2ccc(C(F)(F)F)cn2)cc1` (stereo not given): the call was inactive.

The record behind these values is PubChem BioAssay (EPA / NIEHS).
